The text below walks through data of the OligoGym collection.
Further: reference of the scale not given here.

The target of the first experiment is ABHD8. As to the kind of experiment: pooled miR-30 sensor sort-seq; sequence = guide strand. As to conditions: shRNA.
In turn, TTTAACAGCTGCTTCTCCTTGG returned a sensor-assay potency score (higher = more potent) of 0.506.

As to TAGCGCTTGAAGATTGCTCGCA, the sensor-assay potency score (higher = more potent) turned out to be 0.247.

AAACTTATCGTGCATGCCGTGG: the sensor-assay potency score (higher = more potent) was -1.36.

In turn, TTCGCTTCTTGGCATAGCGCTT registered a sensor-assay potency score (higher = more potent) of -0.977.

TTTTCCACCAGCAACCGCCCAT yielded a sensor-assay potency score (higher = more potent) of -0.43.

In turn, TTGCGGTACACGGTGATCCGGC registered a sensor-assay potency score (higher = more potent) of -0.925.

TACAAAGGTGTAGCCATCGCTG came in with a sensor-assay potency score (higher = more potent) of -0.814.

TTTGCAGCTAGTGATGCGCTTC: the sensor-assay potency score (higher = more potent) was -0.147.

Turning to TTGAAGATTGAGCAGAAGCTGG, the sensor-assay potency score (higher = more potent) was -0.887.

For the sequence TCACCTTGTGCACTAGGTCTGG, the sensor-assay potency score (higher = more potent) is -0.472.

The target of the next experiment is ACACB. The description is as above. As to conditions: shRNA.
Take TTGGACTGTACGAATGTCCGTA: the sensor-assay potency score (higher = more potent) turned out to be 0.552.

TTCTTGTCTTCTTTGGAGGGGG had a sensor-assay potency score (higher = more potent) of -0.0633.

Consider TTGTCATAAACATCTTCTGGGA, for which the sensor-assay potency score (higher = more potent) is -0.671.

TTGTAAGCTGGATCGATCCTTC showed a sensor-assay potency score (higher = more potent) of -0.276.

On to TAAGAAAGCAACTCCATTCTTG, for which the sensor-assay potency score (higher = more potent) worked out at 0.182.

In turn, TAATTTCTTGAGGTTCTCGGGG gave a sensor-assay potency score (higher = more potent) of -0.145.

For TTTATCAGATCTTTCTTTCGGA, the sensor-assay potency score (higher = more potent) is 0.775.

With TACATTTCTATGCACAGCGGGT, the sensor-assay potency score (higher = more potent) was -1.13.

TTGGATGTGTAGACCTCTCTTC gave a sensor-assay potency score (higher = more potent) of 0.36.

Turning to TTCTCAAACACACACGTCTTAT, the sensor-assay potency score (higher = more potent) is -1.28.

Consider TTTGCTTCTGATTTACTCTTGG, for which the sensor-assay potency score (higher = more potent) worked out at 0.795.

TTTATCACACACTTGTCGTAGT: the sensor-assay potency score (higher = more potent) came out at 0.458.

Sequence TTCGGTAACTGTCAACCTCTTC gave a sensor-assay potency score (higher = more potent) of -0.589.

TATCACACACTTGTCGTAGTGG came in with a sensor-assay potency score (higher = more potent) of 0.451.

TTTGTCTGCATACATTTCTATG yielded a sensor-assay potency score (higher = more potent) of -1.38.

On to TTCATGTAGGTGGTGTAGCTGT, for which the sensor-assay potency score (higher = more potent) is -0.772.

As to TTGATCTTGACCTCAGCCTGTA, the sensor-assay potency score (higher = more potent) was 0.316.

TAGAGGTATTCCACTGTCCCTG came in with a sensor-assay potency score (higher = more potent) of -0.211.

TGTATCTGGACTCTCCTCCTTC: the sensor-assay potency score (higher = more potent) was -0.0476.

The sequence TTACTCTTGGTGATCGGCTTGG gave a sensor-assay potency score (higher = more potent) of 0.104.

The sequence TTATCAGATCTTTCTTTCGGAA showed a sensor-assay potency score (higher = more potent) of -0.751.

On to TTCAGTAGTGAATCCGCTGGGA, for which the sensor-assay potency score (higher = more potent) worked out at 0.353.

TACTTGTCTGAAAAGGATCGGG registered a sensor-assay potency score (higher = more potent) of 0.16.

The target of another experiment is ACAD10. The description is as above. As to conditions: shRNA.
Consider TTTCAGAGCAAAGTCTCCCAAA, for which the sensor-assay potency score (higher = more potent) was -1.07.

Turning to TTCACAGAGATCAAGAACGTTA, the sensor-assay potency score (higher = more potent) worked out at 0.0116.

AAGCACAGCTTGTAGATCCTAG displayed a sensor-assay potency score (higher = more potent) of 0.0767.

In turn, TATGACATAGAAGCTGTCCTCC registered a sensor-assay potency score (higher = more potent) of 1.02.

On to TAATCCTGAACTCCCTCTCTAT, for which the sensor-assay potency score (higher = more potent) was -1.27.

With TTCAGCTTTGGCTTTCTCCTTG, the sensor-assay potency score (higher = more potent) was -0.097.

Consider TTTCATAATCCTGAACTCCCTC, for which the sensor-assay potency score (higher = more potent) is -0.41.
